In the supplement of paper PMC6555819:

Key:
Assay in all cases: PBM binding z-score (relative to random genomic background probes); higher = stronger binding; sequences stand for … in GC…GCGATTGACAGCGTAGAATGAAGG
[1] = tested on: FXR:RXRa (NR concentration 270 nM, RXRa partner concentration 90 nM)
How it was run: (§1)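 Ligand-free nuclear receptor dimers were bound for 1 h to custom Agilent 4×180K protein-binding microarrays. Detection used antibodies against each partner (one per run). Binding z-scores rest on regression-normalized fluorescence, with random background probes as the reference.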

[2] = tested on: LXRa:RXRa (NR concentration 270 nM, RXRa partner concentration 90 nM)
How it was run: as §1

[3] = tested on: LXRa homodimer (NR concentration 270 nM)
How it was run: as §1

[4] = tested on: LXRb:RXRa (NR concentration 270 nM, RXRa partner concentration 90 nM)
How it was run: as §1

[5] = tested on: LXRb homodimer (NR concentration 270 nM)
How it was run: as §1

[6] = tested on: PPARa:RXRa (NR concentration 270 nM, RXRa partner concentration 90 nM)
How it was run: as §1

[7] = tested on: PPARg:RXRa (NR concentration 180 nM, RXRa partner concentration 90 nM)
How it was run: as §1

[8] = tested on: PPARg:RXRa 270nM:90nM, anti-RXR (NR concentration 270 nM, RXRa partner concentration 90 nM)
How it was run: as §1

[9] = tested on: PPARg:RXRa 30nM:10nM, anti-RXR (NR concentration 30 nM, RXRa partner concentration 10 nM)
How it was run: as §1

[10] = tested on: PPARg:RXRa 90nM:30nM, anti-RXR (NR concentration 90 nM, RXRa partner concentration 30 nM)
How it was run: as §1

Row | Sequence | PBM binding z-score [1] | PBM binding z-score [2] | PBM binding z-score [3] | PBM binding z-score [4] | PBM binding z-score [5] | PBM binding z-score [6] | PBM binding z-score [7] | PBM binding z-score [8] | PBM binding z-score [9] | PBM binding z-score [10]
1 | TAGCCTAGGTCATTGGGTCAGTATAGTACGCATC | 4.85 | 4.31 | 1.59 | 3.21 | 0.907 | 4.58 | 5.28 | 5.07 | 1.89 | 3.99
2 | ATCTCTAGGTAACAAGTGCAGTGAAAGAGAGGAC | 0.0619 | 0.181 | -0.0829 | -0.182 | 0.699 | 0.43 | 1.07 | 1.38 | 0.591 | 1.05
3 | CAGCCTAGGTCAAGGCCAGTATAGGAGGAACGTT | 3.62 | 2.26 | -0.0783 | 1.7 | -0.501 | 3.45 | 2.15 | 2.23 | 0.352 | 1.18
4 | AGAATGAGGTTACCAAAGATCAGGGATACGCTTG | 1.93 | 5.68 | 0.0211 | 2.95 | 0.0562 | 3.28 | 2.84 | 2.6 | 1.03 | 1.77
5 | TCTATTAGGTGAAGGGCAACCGACGAGTCCGTTT | 0.937 | 1.07 | 0.449 | 0.669 | 0.667 | 2.44 | 4 | 5.18 | 4.86 | 5.44
6 | CAATCTAGGTCAAGAGGTCAAAGTCCGCTTCCCG | 7.07 | 6.49 | 6.61 | 5.64 | 2.31 | 6.48 | 10.2 | 8.66 | 7.43 | 9.5
7 | GATACAGGGTCAGCTAGAGCCCAGAGTATGGAAA | 4.49 | 2.36 | -0.499 | 2.18 | -0.471 | 4.59 | 3.94 | 3.29 | 0.917 | 2.03
8 | ACTAGCAGGCCAAGGTTGGGTCACTCAAACAAAG | -0.0834 | -0.151 | -0.416 | 0.203 | -1.03 | 1.39 | 0.643 | 1.19 | -0.515 | 0.491
9 | CAGCCTAGGTCAGGGCCAGTACAGGAGGAACGTT | 1.53 | 0.993 | -0.276 | 0.431 | -1.11 | 2.09 | 0.833 | 0.908 | -0.375 | 0.307
10 | GGACCAAGGTGAATAGGTCGTTGATGAGTAGGCG | 0.798 | 0.779 | -0.0064 | 0.446 | -0.809 | 2.28 | 1.47 | 1.59 | 0.243 | 0.903
11 | ATATGTAGGTTACATCCGGGTCACTCAGGCTATG | 2.08 | 3.86 | 1.09 | 2.75 | 0.682 | 4.31 | 6.07 | 5.17 | 2.68 | 4.31
12 | TCTTGTAGATCAACAGGAGGTTAAGCAAGATCGA | 0.257 | 0.838 | -0.069 | 0.853 | -0.368 | 1.48 | 0.076 | 1.47 | 2.39 | 1.74
13 | TCGAGTAGGTTAGGGGCATTCGGAATGGCGTCGA | 0.123 | 0.347 | -0.32 | 0.736 | -0.712 | 1.06 | 0.477 | 2.22 | 1.15 | 1.51
